Publication PMC7862700, “An all-to-all approach to the identification of sequence-specific readers for epigenetic DNA modifications on cytosine”

Target: T1, ERF (Homo sapiens, UniProt P50548 1-548)
T1 sequence: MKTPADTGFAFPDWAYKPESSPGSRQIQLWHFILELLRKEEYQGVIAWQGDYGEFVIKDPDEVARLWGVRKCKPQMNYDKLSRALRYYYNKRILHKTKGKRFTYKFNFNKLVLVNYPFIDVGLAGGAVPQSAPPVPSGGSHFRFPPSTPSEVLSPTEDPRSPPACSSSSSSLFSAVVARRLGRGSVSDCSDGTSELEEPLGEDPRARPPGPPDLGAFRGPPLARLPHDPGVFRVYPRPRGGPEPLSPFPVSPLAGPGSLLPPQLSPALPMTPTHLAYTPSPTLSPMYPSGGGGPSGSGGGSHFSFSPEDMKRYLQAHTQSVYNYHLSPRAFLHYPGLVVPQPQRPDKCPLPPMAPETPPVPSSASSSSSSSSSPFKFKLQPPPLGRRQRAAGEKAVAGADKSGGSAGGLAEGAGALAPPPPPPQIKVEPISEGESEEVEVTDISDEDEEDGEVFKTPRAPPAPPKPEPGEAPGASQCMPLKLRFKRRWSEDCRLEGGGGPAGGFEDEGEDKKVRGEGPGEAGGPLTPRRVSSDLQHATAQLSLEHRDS
Test: DAPPL (digital affinity profiling via proximity ligation, sequencing); 10 mM Tris-HCl pH 7.5, 50 mM NaCl, 1 mM DTT, 4% glycerol, room temperature, 30 min; GST-TFs on glutathione beads, 16-mer random dsDNA library, 0.1% formaldehyde crosslink after washing; high values mean tight binding
Conditions: protein: recombinant; tags: N-terminal GST; dsDNA, one strand shown
Summary of the method: (§1)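 Yeast served to express human transcription factors as GST fusions, which were then captured on glutathione beads and labelled with DNA barcodes. Pooled with a tag-only sample, they were incubated with 200 nmole of a 16-mer random double-stranded DNA library for 30 min at room temperature in Tris/NaCl/DTT/glycerol buffer, washed, crosslinked with 0.1% formaldehyde, ligated by proximity, amplified by PCR and sequenced. Dividing each hexamer's read frequency for a factor by its frequency for the tag-only sample gives the binding signal.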

Row | Sequence | binding signal
1 | AGTATT | 1.3 fold enrichment (6-mer frequency, TF over GST control)
2 | GCTCTC | 1.42 fold enrichment (6-mer frequency, TF over GST control)
3 | AAAAAT | 1.35 fold enrichment (6-mer frequency, TF over GST control)
4 | TCGACC | 1.31 fold enrichment (6-mer frequency, TF over GST control)
5 | ACAGCT | 1.24 fold enrichment (6-mer frequency, TF over GST control)
6 | TGATGG | 1.27 fold enrichment (6-mer frequency, TF over GST control)
7 | TGATGC | 1.48 fold enrichment (6-mer frequency, TF over GST control)
8 | CCTATA | 1.33 fold enrichment (6-mer frequency, TF over GST control)
9 | TAAGTT | 1.18 fold enrichment (6-mer frequency, TF over GST control)
10 | TTACGG | 1.36 fold enrichment (6-mer frequency, TF over GST control)
11 | TTGATA | 1.24 fold enrichment (6-mer frequency, TF over GST control)
12 | GCTTTC | 1.28 fold enrichment (6-mer frequency, TF over GST control)
13 | AATGTT | 1.61 fold enrichment (6-mer frequency, TF over GST control)
14 | TAATTT | 1.43 fold enrichment (6-mer frequency, TF over GST control)
15 | CCTTGA | 1.27 fold enrichment (6-mer frequency, TF over GST control)
16 | GTTCTT | 1.16 fold enrichment (6-mer frequency, TF over GST control)
17 | CCGAAT | 1.35 fold enrichment (6-mer frequency, TF over GST control)
18 | CCATAA | 1.24 fold enrichment (6-mer frequency, TF over GST control)
19 | CTCTCA | 1.5 fold enrichment (6-mer frequency, TF over GST control)
20 | AAATAA | 1.38 fold enrichment (6-mer frequency, TF over GST control)

Row | Sequence | binding signal
21 | ACTCTG | 1.43 fold enrichment (6-mer frequency, TF over GST control)
22 | TCTCGT | 1.16 fold enrichment (6-mer frequency, TF over GST control)
23 | TTAACT | 1.23 fold enrichment (6-mer frequency, TF over GST control)
24 | ATGAAA | 1.21 fold enrichment (6-mer frequency, TF over GST control)
25 | GCGATG | 1.38 fold enrichment (6-mer frequency, TF over GST control)
26 | ACTAAC | 1.34 fold enrichment (6-mer frequency, TF over GST control)
27 | ATCTCT | 1.38 fold enrichment (6-mer frequency, TF over GST control)
28 | ACTAGC | 1.19 fold enrichment (6-mer frequency, TF over GST control)
29 | TATTCA | 1.36 fold enrichment (6-mer frequency, TF over GST control)
30 | TTTTAT | 1.17 fold enrichment (6-mer frequency, TF over GST control)
31 | GTTATT | 1.12 fold enrichment (6-mer frequency, TF over GST control)
32 | TTCTAC | 1.7 fold enrichment (6-mer frequency, TF over GST control)
33 | GCTTCT | 1.64 fold enrichment (6-mer frequency, TF over GST control)
34 | AGTGCT | 1.41 fold enrichment (6-mer frequency, TF over GST control)
35 | ATCGAT | 1.13 fold enrichment (6-mer frequency, TF over GST control)
36 | TCTCAG | 1.26 fold enrichment (6-mer frequency, TF over GST control)
37 | CTTCTG | 1.28 fold enrichment (6-mer frequency, TF over GST control)
38 | GCTCTA | 1.27 fold enrichment (6-mer frequency, TF over GST control)
39 | ACTTTA | 1.12 fold enrichment (6-mer frequency, TF over GST control)

Target: T2, ETV3L (Homo sapiens, UniProt Q6ZN32 1-361)
T2 sequence: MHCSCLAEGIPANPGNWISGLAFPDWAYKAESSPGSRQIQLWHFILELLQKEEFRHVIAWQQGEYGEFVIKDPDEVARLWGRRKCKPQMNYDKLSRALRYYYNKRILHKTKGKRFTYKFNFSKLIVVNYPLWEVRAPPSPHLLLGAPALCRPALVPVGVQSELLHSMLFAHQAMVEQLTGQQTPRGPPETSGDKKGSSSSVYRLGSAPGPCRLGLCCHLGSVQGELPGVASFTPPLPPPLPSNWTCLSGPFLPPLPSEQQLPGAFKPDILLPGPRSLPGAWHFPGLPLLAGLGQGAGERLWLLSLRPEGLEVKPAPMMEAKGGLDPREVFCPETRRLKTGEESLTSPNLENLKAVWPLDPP
Test: as above
Conditions: protein: recombinant; tags: N-terminal GST; dsDNA, one strand shown
Summary of the method: as §1

Row | Sequence | binding signal
40 | AGTATT | 1.22 fold enrichment (6-mer frequency, TF over GST control)
41 | GCTCTC | 1.52 fold enrichment (6-mer frequency, TF over GST control)
42 | AAAAAT | 1.34 fold enrichment (6-mer frequency, TF over GST control)
43 | TCGACC | 1.33 fold enrichment (6-mer frequency, TF over GST control)
44 | ACAGCT | 1.19 fold enrichment (6-mer frequency, TF over GST control)
45 | TGATGG | 1.16 fold enrichment (6-mer frequency, TF over GST control)
46 | TGATGC | 1.61 fold enrichment (6-mer frequency, TF over GST control)
47 | CCTATA | 1.34 fold enrichment (6-mer frequency, TF over GST control)
48 | TAAGTT | 1.4 fold enrichment (6-mer frequency, TF over GST control)
49 | TTACGG | 1.22 fold enrichment (6-mer frequency, TF over GST control)
50 | TTGATA | 1.27 fold enrichment (6-mer frequency, TF over GST control)
51 | GCTTTC | 1.29 fold enrichment (6-mer frequency, TF over GST control)
52 | AATGTT | 1.56 fold enrichment (6-mer frequency, TF over GST control)
53 | TAATTT | 1.48 fold enrichment (6-mer frequency, TF over GST control)
54 | CCTTGA | 1.17 fold enrichment (6-mer frequency, TF over GST control)
55 | GTTCTT | 1.28 fold enrichment (6-mer frequency, TF over GST control)
56 | CCGAAT | 1.24 fold enrichment (6-mer frequency, TF over GST control)
57 | CCATAA | 1.22 fold enrichment (6-mer frequency, TF over GST control)
58 | CTCTCA | 1.39 fold enrichment (6-mer frequency, TF over GST control)
59 | AAATAA | 1.26 fold enrichment (6-mer frequency, TF over GST control)

Row | Sequence | binding signal
60 | ACTCTG | 1.28 fold enrichment (6-mer frequency, TF over GST control)
61 | TCTCGT | 1.21 fold enrichment (6-mer frequency, TF over GST control)
62 | TTAACT | 1.19 fold enrichment (6-mer frequency, TF over GST control)
63 | ATGAAA | 1.16 fold enrichment (6-mer frequency, TF over GST control)
64 | GCGATG | 1.26 fold enrichment (6-mer frequency, TF over GST control)
65 | ACTAAC | 1.29 fold enrichment (6-mer frequency, TF over GST control)
66 | ATCTCT | 1.27 fold enrichment (6-mer frequency, TF over GST control)
67 | ACTAGC | 1.16 fold enrichment (6-mer frequency, TF over GST control)
68 | TATTCA | 1.43 fold enrichment (6-mer frequency, TF over GST control)
69 | TTTTAT | 1.39 fold enrichment (6-mer frequency, TF over GST control)
70 | GTTATT | 1.13 fold enrichment (6-mer frequency, TF over GST control)
71 | TTCTAC | 1.51 fold enrichment (6-mer frequency, TF over GST control)
72 | GCTTCT | 1.37 fold enrichment (6-mer frequency, TF over GST control)
73 | AGTGCT | 1.32 fold enrichment (6-mer frequency, TF over GST control)
74 | ATCGAT | 1.17 fold enrichment (6-mer frequency, TF over GST control)
75 | TCTCAG | 1.26 fold enrichment (6-mer frequency, TF over GST control)
76 | CTTCTG | 1.47 fold enrichment (6-mer frequency, TF over GST control)
77 | GCTCTA | 1.24 fold enrichment (6-mer frequency, TF over GST control)
78 | ACTTTA | 1.26 fold enrichment (6-mer frequency, TF over GST control)

Target: T3, ETS2 (Homo sapiens, UniProt P15036 1-469)
T3 sequence: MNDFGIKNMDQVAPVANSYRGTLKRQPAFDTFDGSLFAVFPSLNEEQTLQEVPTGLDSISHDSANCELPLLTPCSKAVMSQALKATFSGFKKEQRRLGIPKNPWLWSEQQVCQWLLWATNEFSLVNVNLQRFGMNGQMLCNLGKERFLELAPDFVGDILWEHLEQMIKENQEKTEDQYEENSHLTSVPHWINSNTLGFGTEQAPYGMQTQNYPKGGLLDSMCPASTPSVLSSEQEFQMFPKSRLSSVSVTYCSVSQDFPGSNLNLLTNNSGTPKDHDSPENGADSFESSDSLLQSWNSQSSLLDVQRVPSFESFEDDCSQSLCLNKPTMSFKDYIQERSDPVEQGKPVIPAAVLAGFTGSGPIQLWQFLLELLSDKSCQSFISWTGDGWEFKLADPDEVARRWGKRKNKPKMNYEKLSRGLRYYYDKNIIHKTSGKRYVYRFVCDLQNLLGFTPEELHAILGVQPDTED
Test: as above
Conditions: protein: recombinant; tags: N-terminal GST; dsDNA, one strand shown
Summary of the method: as §1

Row | Sequence | binding signal
79 | AGTATT | 1.17 fold enrichment (6-mer frequency, TF over GST control)
80 | GCTCTC | 1.51 fold enrichment (6-mer frequency, TF over GST control)
81 | AAAAAT | 1.3 fold enrichment (6-mer frequency, TF over GST control)
82 | TCGACC | 1.24 fold enrichment (6-mer frequency, TF over GST control)
83 | ACAGCT | 1.12 fold enrichment (6-mer frequency, TF over GST control)
84 | TGATGG | 1.22 fold enrichment (6-mer frequency, TF over GST control)
85 | TGATGC | 1.58 fold enrichment (6-mer frequency, TF over GST control)
86 | CCTATA | 1.42 fold enrichment (6-mer frequency, TF over GST control)
87 | TAAGTT | 1.38 fold enrichment (6-mer frequency, TF over GST control)
88 | TTACGG | 1.43 fold enrichment (6-mer frequency, TF over GST control)
89 | TTGATA | 1.15 fold enrichment (6-mer frequency, TF over GST control)
90 | GCTTTC | 1.24 fold enrichment (6-mer frequency, TF over GST control)
91 | AATGTT | 1.56 fold enrichment (6-mer frequency, TF over GST control)
92 | TAATTT | 1.41 fold enrichment (6-mer frequency, TF over GST control)
93 | CCTTGA | 1.2 fold enrichment (6-mer frequency, TF over GST control)
94 | GTTCTT | 1.2 fold enrichment (6-mer frequency, TF over GST control)
95 | CCGAAT | 1.22 fold enrichment (6-mer frequency, TF over GST control)
96 | CCATAA | 1.22 fold enrichment (6-mer frequency, TF over GST control)
97 | CTCTCA | 1.42 fold enrichment (6-mer frequency, TF over GST control)
98 | AAATAA | 1.39 fold enrichment (6-mer frequency, TF over GST control)

Row | Sequence | binding signal
99 | ACTCTG | 1.29 fold enrichment (6-mer frequency, TF over GST control)
100 | TCTCGT | 1.34 fold enrichment (6-mer frequency, TF over GST control)
101 | TTAACT | 1.25 fold enrichment (6-mer frequency, TF over GST control)
102 | ATGAAA | 1.15 fold enrichment (6-mer frequency, TF over GST control)
103 | GCGATG | 1.35 fold enrichment (6-mer frequency, TF over GST control)
104 | ACTAAC | 1.29 fold enrichment (6-mer frequency, TF over GST control)
105 | ATCTCT | 1.29 fold enrichment (6-mer frequency, TF over GST control)
106 | ACTAGC | 1.16 fold enrichment (6-mer frequency, TF over GST control)
107 | TATTCA | 1.34 fold enrichment (6-mer frequency, TF over GST control)
108 | TTTTAT | 1.23 fold enrichment (6-mer frequency, TF over GST control)
109 | GTTATT | 1.14 fold enrichment (6-mer frequency, TF over GST control)
110 | TTCTAC | 1.62 fold enrichment (6-mer frequency, TF over GST control)
111 | GCTTCT | 1.5 fold enrichment (6-mer frequency, TF over GST control)
112 | AGTGCT | 1.46 fold enrichment (6-mer frequency, TF over GST control)
113 | ATCGAT | 1.1 fold enrichment (6-mer frequency, TF over GST control)
114 | TCTCAG | 1.37 fold enrichment (6-mer frequency, TF over GST control)
115 | CTTCTG | 1.34 fold enrichment (6-mer frequency, TF over GST control)
116 | GCTCTA | 1.16 fold enrichment (6-mer frequency, TF over GST control)
117 | ACTTTA | 1.25 fold enrichment (6-mer frequency, TF over GST control)
